Molecules are shown by their SMILES. For part of these data: Entries with a potency or affinity are not part of this list. Activity calls are given as the source filed them. Unless noted, no rule for the calls is given here.

The target of assay [1] is Cell division control protein 42 homolog (Homo sapiens) (UniProt P60953). The assay is described as follows: activated mutant Cdc42 GTP-binding inhibitors, dose response, biochemical, multiplex bead flow cytometry, Bodipy-FL-GTP (AID 1333;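 active = fitted half-maximal concentration within the tested dose range, moderate curve steepness, a statistically real signal drop, and little compound fluorescence or tag-binding interference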).
Cell division control protein 42 homolog (Homo sapiens), sequence (P60953 whole entry, looked up): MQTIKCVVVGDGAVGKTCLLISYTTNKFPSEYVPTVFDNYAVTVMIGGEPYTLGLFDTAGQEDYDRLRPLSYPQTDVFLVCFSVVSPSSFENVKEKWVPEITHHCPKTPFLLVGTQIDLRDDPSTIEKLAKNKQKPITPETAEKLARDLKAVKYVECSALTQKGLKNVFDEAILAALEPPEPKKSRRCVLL
Assay [2] shares this target. Put plainly: wildtype Cdc42 GTP-binding inhibitors, dose response, biochemical, multiplex bead flow cytometry, Bodipy-FL-GTP (AID 1334;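 active = fitted half-maximal concentration within the tested range, moderate curve steepness, significant signal drop, and little compound fluorescence or bead-linkage interference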). The note with it: bead-based flow cytometry, Bodipy-FL-GTP binding to GST-Cdc42; at 100 µM (top of the series) unless noted. A general note: Flow cytometry measures light scatter and fluorescence of single cells or particles in a stream.

Assay [3] deals with GTPase HRas (Homo sapiens) (UniProt P01112). The assay is described as follows: inhibitors of GTP binding to wildtype Ras, dose response, biochemical, multiplex bead flow cytometry (AID 1335;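 active = fitted half-maximal concentration within 10 nM to 100 µM, steepness 0.5 to 2, significant signal drop, low assay interference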). The conditions noted are these: bead-based flow cytometry, Bodipy-GTP binding to GST-Ras; at 100 µM (top of the series) unless noted.
GTPase HRas (Homo sapiens), sequence (P01112 whole entry, looked up): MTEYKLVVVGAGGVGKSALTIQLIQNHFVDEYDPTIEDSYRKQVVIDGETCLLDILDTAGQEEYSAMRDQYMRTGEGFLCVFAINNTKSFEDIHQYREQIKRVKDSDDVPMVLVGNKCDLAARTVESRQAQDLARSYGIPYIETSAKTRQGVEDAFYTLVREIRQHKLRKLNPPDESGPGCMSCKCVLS
Assay [4] relates to Ras-related protein Rab-7a (dog), GTP binding. Put plainly: Rab7 GTP binding inhibitors, potency, dose response, biochemical, wildtype, multiplex bead flow cytometry (AID 1336).
In assay [5] the target is Ras-related C3 botulinum toxin substrate 1 (Homo sapiens) (UniProt P63000). Put plainly: wildtype Rac1 GTP binding inhibitors, dose response, biochemical, multiplex bead flow cytometry (AID 1340;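 active = dose curve with midpoint inside tested range, moderate steepness, plateau gap beyond fit error, low compound glow and bead-link interference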). The conditions noted are these: GST-Rac1 beads, Bodipy-FL-GTP binding; at 100 µM (top of the series) unless noted.
For assay [6], the target named is GTPase HRas (Homo sapiens) (UniProt P01112). Put plainly: activated Ras mutant GTP binding inhibitors, dose response, biochemical, multiplex bead flow cytometry (AID 1341;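 active = dose-response curve with midpoint inside the tested range, moderate steepness, significant amplitude and little compound fluorescence or bead-attachment interference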;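 also: GST-tagged constitutively activated Ras mutant immobilized on beads and multiplexed with other GTPases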).

In the case of `O=C(C[n+]1cccc(CNC(=O)c2ccc(OC(F)F)cc2)c1)Nc1ccccc1Cl`, the compound was called inactive in assay [1], in assay [4] and in assay [6]. The fluorescence, percent of control (lower = inhibition) in assay [2] is 51.9%. Also, the GTP binding, percent of control in assay [3] is 60.5%. The same compound displayed a GTP binding signal, raw median fluorescence (lower = inhibition) (MCF (arbitrary fluorescence units)) in assay [5] of 203.

`COc1ccc(OC)c(/C=N/NC(=O)c2ccc(Cn3cc([N+](=O)[O-])cn3)o2)c1`: the result in assay [1], in assay [4] and in assay [6] was inactive. Besides, in assay [2], the fluorescence, percent of control (lower = inhibition) was found to be 30.5%. In assay [3], the GTP binding, percent of control is 66.3%. In assay [5], the GTP binding signal, raw median fluorescence (lower = inhibition) (MCF (arbitrary fluorescence units)) turned out to be 159.

With `CC1=C(C(=O)Nc2ccccc2)C(c2ccc(Cl)cc2)n2c(s/c(=C/c3cccc(OCC(=O)O)c3)c2=O)=N1` (centres undefined), the compound was called inactive in assay [1], in assay [4] and in assay [6]. This compound displayed a fluorescence, percent of control (lower = inhibition) in assay [2] of 26.5%. Further, the GTP binding, percent of control in assay [3] was found to be 75.3%. Also, the GTP binding signal, raw median fluorescence (lower = inhibition) (MCF (arbitrary fluorescence units)) in assay [5] came to 176.

On to `CCc1ccc(Cn2nnc(C(=O)O)c2C(=O)O)cc1`, for which the compound was classed as inactive in assay [1], in assay [4] and in assay [6]. Moreover, the fluorescence, percent of control (lower = inhibition) in assay [2] came out at 58.5%. For the same compound, the GTP binding, percent of control in assay [3] was 82.3%. The GTP binding signal, raw median fluorescence (lower = inhibition) (MCF (arbitrary fluorescence units)) in assay [5] came out at 30.7.

Consider `COc1ccc(-c2nn3c(-c4ccco4)nnc3s2)cc1OC`, for which the result in assay [1], in assay [4] and in assay [6] was inactive. Besides, the fluorescence, percent of control (lower = inhibition) in assay [2] was found to be 39.1%. For the same compound, the GTP binding, percent of control in assay [3] stood at 132%. In addition, in assay [5], the GTP binding signal, raw median fluorescence (lower = inhibition) (MCF (arbitrary fluorescence units)) is 143.

Turning to `N#C/C(=C/c1ccc(-c2cc(C(=O)O)cc(C(=O)O)c2)o1)c1nc2ccccc2s1`, the compound was classed as inactive in assay [1], in assay [4] and in assay [6]. In assay [2], this compound yielded a fluorescence, percent of control (lower = inhibition) of 27%. The compound also had a GTP binding, percent of control in assay [3] of 66.4%. This compound gave a GTP binding signal, raw median fluorescence (lower = inhibition) (MCF (arbitrary fluorescence units)) in assay [5] of 110.

Take `CC1(C)Cc2c(sc(NC(=O)c3ccc(Br)o3)c2C#N)CO1`: the call in assay [1], in assay [4] and in assay [6] was inactive. In assay [2], the fluorescence, percent of control (lower = inhibition) was found to be 49.4%. In addition, the GTP binding, percent of control in assay [3] amounted to 62.3%. In addition, the GTP binding signal, raw median fluorescence (lower = inhibition) (MCF (arbitrary fluorescence units)) in assay [5] stood at 212.

Regarding `COc1ccc(-c2cc(=O)c(C(=O)c3ccc(C)cc3)n[nH]2)cc1`, the compound was called inactive in assay [1], in assay [4] and in assay [6]. This compound showed a fluorescence, percent of control (lower = inhibition) in assay [2] of 35.8%. In assay [3], this compound showed a GTP binding, percent of control of 80.8%. Besides, the GTP binding signal, raw median fluorescence (lower = inhibition) (MCF (arbitrary fluorescence units)) in assay [5] came to 317.

For the compound `N#Cc1c(-c2cccc(Br)c2)cc(-c2ccco2)[nH]c1=O`, the result in assay [1], in assay [4] and in assay [6] was inactive. The same compound had a fluorescence, percent of control (lower = inhibition) in assay [2] of 23.1%. The compound also had a GTP binding, percent of control in assay [3] of 58.9%. This compound also showed a GTP binding signal, raw median fluorescence (lower = inhibition) (MCF (arbitrary fluorescence units)) in assay [5] of 182.

Regarding `N#Cc1ccc(OCc2ccc(C(=O)O)o2)cc1`, the result in assay [1], in assay [4] and in assay [6] was inactive. In assay [2], this compound gave a fluorescence, percent of control (lower = inhibition) of 63.6%. The GTP binding, percent of control in assay [3] stood at 87.2%. In addition, the GTP binding signal, raw median fluorescence (lower = inhibition) (MCF (arbitrary fluorescence units)) in assay [5] came to 37.7.

As for `COc1cc(CCNc2ccc3nnc(-c4ccccc4)n3n2)cc(OC)c1OC`, the result in assay [1], in assay [4] and in assay [6] was inactive. In addition, the fluorescence, percent of control (lower = inhibition) in assay [2] was 34.8%. The GTP binding, percent of control in assay [3] was found to be 44%. This compound had a GTP binding signal, raw median fluorescence (lower = inhibition) (MCF (arbitrary fluorescence units)) in assay [5] of 123.

In the case of `Cn1cc(C(=O)N2CCc3ccccc3C2)c(=O)c2cc(S(=O)(=O)N3CCCCC3)ccc21`, the compound was called inactive in assay [1], in assay [4] and in assay [6]. Besides, the fluorescence, percent of control (lower = inhibition) in assay [2] is 60.6%. In assay [3], this compound registered a GTP binding, percent of control of 110%. This compound also gave a GTP binding signal, raw median fluorescence (lower = inhibition) (MCF (arbitrary fluorescence units)) in assay [5] of 370.

For `COc1cc(/C=N/NC(=O)c2cc3ccccc3cc2O)ccc1OCCN1CCCCC1`, the call in assay [1], in assay [4] and in assay [6] was inactive. The same compound showed a fluorescence, percent of control (lower = inhibition) in assay [2] of 39.4%. In assay [3], this compound yielded a GTP binding, percent of control of 91.1%. This compound also yielded a GTP binding signal, raw median fluorescence (lower = inhibition) (MCF (arbitrary fluorescence units)) in assay [5] of 328.

Take `CC(=O)c1ccc(N2CCN(C(=O)c3ccc4c(=O)n(-c5ccccc5)c(=O)[nH]c4c3)CC2)cc1`: the call in assay [1], in assay [4] and in assay [6] was inactive. Further, the fluorescence, percent of control (lower = inhibition) in assay [2] is 35.7%. This compound yielded a GTP binding, percent of control in assay [3] of 84.8%. In assay [5], the GTP binding signal, raw median fluorescence (lower = inhibition) (MCF (arbitrary fluorescence units)) came to 304.

(Values after PubChem BioAssay.)
